High-throughput results deposited in PubChem by National Center for Advancing Translational Sciences (NCATS).
The entries come from a sample that favours hits as a whole.
ALOX12 inh: inhibitors of human 12S-lipoxygenase ALOX12; purified 12hLO, xylenol orange hydroperoxide absorbance; Potency, µM (doses to about 108 µM), without a hit: top-dose activity change, negative = inhibition, usual class: inhibitors; 1.1% of 580,000 active; AID 1671190; also: potency is read from the fitted curve at half-maximal effect
Target sequence (P18054 whole entry, looked up): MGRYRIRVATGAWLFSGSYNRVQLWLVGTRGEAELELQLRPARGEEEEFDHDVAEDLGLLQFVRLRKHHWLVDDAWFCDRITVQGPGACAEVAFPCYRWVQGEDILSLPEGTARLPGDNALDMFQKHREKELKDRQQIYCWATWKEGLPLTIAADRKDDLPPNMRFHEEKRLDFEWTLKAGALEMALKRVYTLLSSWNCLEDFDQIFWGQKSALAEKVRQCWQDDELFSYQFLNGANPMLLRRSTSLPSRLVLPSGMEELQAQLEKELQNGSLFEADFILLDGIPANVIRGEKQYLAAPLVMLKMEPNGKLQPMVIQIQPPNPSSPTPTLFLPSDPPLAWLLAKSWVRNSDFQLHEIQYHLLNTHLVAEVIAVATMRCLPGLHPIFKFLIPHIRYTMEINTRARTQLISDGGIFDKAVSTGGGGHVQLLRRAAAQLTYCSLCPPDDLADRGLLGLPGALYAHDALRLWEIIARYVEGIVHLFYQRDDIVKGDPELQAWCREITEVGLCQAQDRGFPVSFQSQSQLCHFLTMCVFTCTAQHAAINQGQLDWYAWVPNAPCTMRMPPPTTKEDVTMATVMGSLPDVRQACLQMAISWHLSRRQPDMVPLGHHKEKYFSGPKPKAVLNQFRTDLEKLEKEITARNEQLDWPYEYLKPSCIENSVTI
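Purified human 12hLO (150 nM final) in 25 mM Hepes, 0.01% Triton X-100, pH 7.0 was preincubated 15 min at room temperature with compound. Then 40 uM arachidonic acid was added, 30 min. Hydroperoxide was read by Fe-XO absorbance ratio 573/405 nm.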
TDP1 cell CPT: DT40-hTDP1 cell growth loss with CPT. 12% of 420,000 active. Potency, µM (titrated, usually from 46.2 µM), for the others: at the top dose activity change, negative = growth inhibition, actives largely listed as inhibitors. chicken DT40 Tdp1-/-;hTDP1 cells + 20 nM CPT, ATP luminescence, 48 h; also: potency is read from the fitted curve at half-maximal effect; nearly all actives have a fitted effect of over 55% in size
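Chicken DT40 Tdp1-/- cells complemented with human TDP1, 400 cells/well, exposed to compounds plus 20 nM camptothecin for at least 48 h at 37 C; viability read as ATP content by CellTiter-Glo luminescence.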
IL-1B inflam inh: blocks inflammasome-driven IL-1 beta release | THP-1 LPS/ATP IL-1B secretion, AlphaLISA, 16 h; active compounds read low | activity change, % at 57.5 µM | 4.7% of 360,000 active; in the data active = activity change below about -50%; inconclusive = mostly about -30% to -49%
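Secreted IL-1B measured by AlphaLISA bead assay after 16 h compound exposure of THP-1 cells; compounds (final up to 57.5 uM) added 1 h before LPS (250 ng/mL) and ATP (1.25 mM) stimulation; lower signal means less secretion.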
HT1080NT lethal: kills 2HG-producing HT-1080-NT fibrosarcoma cells; Potency, µM (titrated, usually from 46.1 µM), without a hit: at the highest dose activity, negative = less viability, most hits filed as cytotoxic; HT-1080-NT fibrosarcoma viability, CellTiter-Glo ATP luminescence, 48 h; 1.6% of 360,000 active; AID 686970;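 also: NT is the 2HG producing partner of a matched IDH1 knockdown line; potency is read from the fitted curve at half-maximal effect; 0% = DMSO-treated cells and -100% = media-only wells without cells; nearly all actives have a fitted effect of over 55% in size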
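Luminescent CellTiter-Glo readout after 48 hours of compound exposure at 37 degrees C defined viability of HT-1080-NT cells. Activity was normalized to DMSO wells and cell-free media wells; concentration-response curves were fitted and assigned curve classes.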
DT40 TDP1 no CPT: qHTS for Inhibitors of human tyrosyl-DNA phosphodiesterase 1 (TDP1): qHTS in cells in absence of CPT; DT40 Tdp1-/- hTDP1 cells, no CPT, ATP luminescence, 48 h; Potency, µM (titrated, usually from 46.2 µM), inactives show top-dose activity change, negative = growth inhibition, most hits filed as inhibitors; 15% of 420,000 active; AID 686978, 2013; also: potency is read from the fitted curve at half-maximal effect; nearly all actives have a fitted effect of over 55% in size
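Compound effects on proliferation are scored in DT40 Tdp1-/-;hTDP1 cells in the absence of CPT. ATP levels (CellTiter-Glo luminescence) are recorded after a ≥48 hr, 37 °C incubation.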
HT1080 IDH1KD tx: toxicity to HT-1080 IDH1 knockdown cells (counter line); HT-1080 IDH1 knockdown viability, ATP luminescence, 48 h; 2% of 360,000 active; Potency, µM (top dose mostly 46.1 µM), for the others: at the highest dose activity, negative = toxicity, actives largely listed as cytotoxic;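 also: potency is read from the fitted curve at half-maximal effect; 0% = DMSO wells and -100% = cell-free medium wells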
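IDH1KD HT-1080 cells, 750/well, RPMI + 5% FBS; compound pinned after 2 h settling; 48 h, 37 °C; CellTiter-Glo luminescence; % activity normalised to DMSO and no-cell wells; curves fitted, classed by r2 and efficacy.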
An asterisk follows results filed as active; u = inconclusive; x = no result shown; [ ] = remark or other dose. Unless noted, calls follow the shape of the dose curve; as a rule, active = well fitted curve in the direction sought with a large enough effect; inconclusive = small, poorly fitted or top-dose-only effect, or another doubt; inactive = no such curve, though single readings can be large; an effect the other way counts as inactive or inconclusive. Unless noted, % is scaled to controls: 0 for no effect and ±100 for the full control effect.

SMILES	ALOX12 inh	TDP1 cell CPT	IL-1B inflam inh	HT1080NT lethal	DT40 TDP1 no CPT	HT1080 IDH1KD tx
Cc1onc(-c2ccccc2Cl)c1C(=O)OCC(=O)N1CCCCC1	24.2%	-21.0%	-14.2	-0.6%	-28.9%	9.2%
Cc1ccc(NS(=O)(=O)c2cccc(C(=O)N3CCCCCC3)c2)cc1	-20.1%	u	-3.1	-14.4%	20.6µM*	-9.7%
Cc1[nH]c2ccccc2c1/C=N/n1cnnc1	0.0%	-5.0%	30.5	1.7%	-19.5%	7.5%
COc1ccccc1NNC(=O)c1cc(C(C)(C)C)nn1Cc1ccccc1	3.2%	0.5%	-55.6*	-2.1%	23.1µM*	-9.8%
O=c1c2ccsc2ncn1Cc1coc(-c2cccc(Cl)c2)n1	3.5%	x	x	x	x	x
COc1cccc(CN(C)c2nc(-c3cccs3)nc3ccccc23)c1	7.7%	18.4µM*	-18.0	-29.4%	20.6µM*	u
COc1cc(NC(=O)CCCSc2nc(-c3ccco3)cc(C(F)(F)F)n2)cc(OC)c1OC	-28.9%	u	-6.9	-15.8%	u	-17.0%
O=C(CSc1nc2c([nH]c3ccccc32)c(=O)n1-c1ccccc1)Nc1ccc2c(c1)OCCO2	5.5%	u	x	x	u	x
c1ccc(Oc2ccccc2-c2cc(NCCc3cccnc3)n3nccc3n2)cc1	-6.6%	18.4µM*	17.1	u	u	0.5%
COc1cc(C(=O)NC(C)CCc2ccccc2)cc(OC)c1OC (stereo unspecified)	31.0%	-5.8%	2.6	-1.7%	-5.2%	-5.0%
COc1ccc(CCNc2ncnc3sccc23)cc1OC	-6.3%	0.164µM*	-7.7	u	0.291µM*	u
COc1ccc(Cl)cc1NC(=O)CN(C)CC(=O)Nc1cc(OC)c(OC)c(OC)c1	27.2%	5.8µM*	0.0	11.6µM*	4.11µM*	8.2µM*
Cc1nnc2n1N=CC=C(c1ccccc1)S2	-24.5%	8.2µM*	-91.4*	15.1%	5.17µM*	1.0%
CCCOc1ccc(C(=O)Nc2ccc(NC(=O)c3ccccc3)c(Br)c2)cc1	-22.9%	14.6µM*	x	x	-70.8%	x
CCOc1ccccc1NC(=O)C1CCCN(S(=O)(=O)c2ccc3c(c2)C(C)(C)C(=O)N3C)C1 (stereo unspecified)	12.7%[57.4 µM]	18.4µM*	-3.6	2.9%	u	-16.0%
CCCCCCN1CCN(C2CN(Cc3cn(Cc4cc(C)cc(C)c4)nn3)S(=O)(=O)C2)CC1 (stereo unspecified)	0.0%	u	u	u	16.4µM*	u
NS(=O)(=O)c1ccc(Nc2ncc([N+](=O)[O-])cc2[N+](=O)[O-])cc1	-26.0%	x	x	x	x	x
O=C(c1ccccc1F)N1CCN(c2cccc(C(F)(F)F)c2)CC1	-27.5%	u	-23.0	-2.4%	16.4µM*	0.6%
CCn1c2ccccc2c2cc(NC(=O)c3cc(C)on3)ccc21	-1.7%	u	u	u	18.4µM*	23.1µM*
Cc1ccc(N2CC(C(=O)Nc3cccnc3)CC2=O)cc1C (stereo unspecified)	2.1%	13.3%	25.6	9.3%	u	8.1%
O=C(NCc1ccccn1)c1cnn(-c2ncc3c(n2)-c2ccccc2CC3)c1C1CC1	7.4%	-17.3%[9.04 µM]	x	x	u	x
Fc1cccc(Cc2c(-c3ccccc3)nc3c4ccccc4ccn23)c1	-7.1%	u	5.4	-6.9%	16.4µM*	-27.8%
COCc1nnc([C@@H]2CC(F)(F)CN2C(=O)Cc2ccccc2C)o1	16.3%	x	x	x	x	x
Cc1ccc(S(=O)(=O)N2CCN(C(=O)CCc3ncc(-c4ccccc4Cl)o3)CC2)cc1	-19.2%	x	x	x	x	x
CC(C)CC(=O)N1CCN(C(=O)c2ccc(F)cc2)CC1	-1.4%	-10.5%	-2.8	0.4%	u	15.9%
SMILES	ALOX12 inh	TDP1 cell CPT	IL-1B inflam inh	HT1080NT lethal	DT40 TDP1 no CPT	HT1080 IDH1KD tx
O=S(=O)(c1cccc(C(F)(F)F)c1)N1CCN(CC(O)COCc2ccccc2)CC1 (stereo unspecified)	u	-25.3%	-19.2	-9.0%	-7.0%	-3.8%
O=C(Cc1ccccc1)NN=Cc1ccccc1	-3.5%	-13.1%	-9.7	18.9%	-20.7%	11.8%
Cc1ccc(NC(=O)CC(C)CC(=O)NCc2ccccc2)cc1Cl (stereo unspecified)	0.0%	13µM*	36.2	-5.1%	u	-10.1%
Cc1sc2ccccc2[n+]1C	x	3.98µM*	x	x	3.16µM*	x
CCC(C)NCC(O)(c1ccc(Cl)cc1)c1ccc(Cl)cc1 (stereo unspecified)	6.8%	23.1µM*	u	u	23.1µM*	u
COc1ccccc1-c1cnc(Nc2cccnc2OC)c2c1CCO2	16.7%[176 µM]	x	x	x	x	x
N#CC1CCN(C(=O)C2CN(c3ccc(F)cc3)C(=O)N2)CC1 (stereo unspecified)	16.3%[176 µM]	x	x	x	x	x
COc1ccc(-c2nn(-c3ccccc3)cc2C=O)cc1[N+](=O)[O-]	0.0%	-14.4%	-83.5*	16.5%	-10.3%	-2.1%
C/C=C/Cn1c(N2CCN(C)CC2)nc2c1c(=O)[nH]c(=O)n2C	12.9%	x	x	x	x	x
O=C(NCCN1CCN(C(=O)c2cccc(Br)c2)CC1)C(=O)Nc1ccc(Br)cc1	-23.4%	13µM*	-19.3	-15.5%	25.9µM*	-17.4%
Cc1ccccc1-n1ncc2c1CC(C)(C)CC2NC(=O)c1ccncc1 (stereo unspecified)	-2.4%	-9.9%	2.0	-0.2%	-20.3%	1.8%
C=CCn1cccc(C(=O)Nc2ccc(C)cc2)c1=O	u	-22.8%	0.0	-5.0%	-9.4%	-7.7%
COCCN(Cc1ccccc1F)Cc1cc2c(cc1OC)OCO2	38.4%	x	x	x	x	x
Cc1cccn2c(=O)c3cc(S(=O)(=O)c4ccccc4)c(=N)n(Cc4ccco4)c3nc12	-2.7%	-0.1%	-18.4	25.2%	14.7%	17.1%
C[C@@H]1CN([C@H](C)CO)C(=O)c2c(c3ccccc3n2C)-c2ccccc2CO[C@@H]1CN(C)C(=O)Nc1ccc2c(c1)OCO2	0.0%	u	19.8	10.0%	u	-14.0%
CCc1nc2ccc(C(=O)NCc3cccs3)cn2c1N(CCC(C)C)CCN(C)C	8.9%	u	-25.0	u	u	u
CNC(=O)c1ccc(CN(C)C(=O)C2CCN(C(=O)/C=C/c3ccccc3)CC2)cc1	17.8%	x	x	x	x	x
CC(=O)Nc1ccc(NC(=S)NC(NC(=O)c2ccc(C)cc2)C(Cl)(Cl)Cl)cc1 (stereo unspecified)	31.6µM*	x	x	x	x	x
